The record followed here is ChEMBL document CHEMBL3988442, “University of Dundee, Small-Polar-MMV Screening Library” (2021).

In all, about 53,000 compounds went through this assay and about 900 (1.7%) showed an effect of 50% or more. The sample holds strong results, similar compounds and a random draw of the others, so the mix is not that of the screen.

The test deals with Mycobacterium tuberculosis. Briefly: Cornell - Phenotypic assay to identify agents that inhibit growth of Mycobacterium tuberculosis. It counts as functional. Details: scale not given: direction of the effect not stated beside the values. Particulars: 10 mM as filed; unlikely as a test dose.
As to `CS(=O)(=O)N1CCO[C@@H]2CN(C(=O)C3CC(F)(F)C3)C[C@@H]2C1`, the “Percent Effect” value is -22.45%.
As for `Cc1nc(CN2CC(CO)Oc3ccccc32)sc1C` (stereo not given), the “Percent Effect” value was 83.41%.
As to `COC(=O)COn1c(SCC(=O)OC)nc2ccccc2c1=O`, the “Percent Effect” value came to 102.5%.
With `CCOc1c(Cl)cc(/C=C/c2ncc(C(=O)O)s2)cc1OC`, the “Percent Effect” value was determined as 33.38%.
With `O=C1C(Nc2nccn3cnnc23)CCN1c1cccc(Cl)c1` (stereo not given), the “Percent Effect” value is -12%.
For the compound `O=C(CN1CCCC1Cn1cncn1)Nc1nccs1` (stereo not given), the “Percent Effect” value came to 20.94%.
As to `CNC(=O)Cn1ccc2ccc(NC(=O)C(C)C)cc21`, the “Percent Effect” value is 6.028%.
Turning to `CCc1cc(N(C)Cc2ccno2)n2nc(C)c(C)c2n1`, the “Percent Effect” value is 28.15%.
Consider `CCCc1nnc2sc(CC3CN(Cc4ccccc4)CCO3)nn12` (stereo not given), for which the “Percent Effect” value turned out to be 22.38%.
Regarding `O=C(c1cnc(O)cn1)N1C[C@@H]2CC[C@H](C1)N(Cc1ccccc1)C2`, the “Percent Effect” value came out at 9.482%.
For `Cc1cccc(CN2C[C@@H]3CN(C(=O)C4CCOC4)C[C@@H]3C2=O)c1` (stereo not given in full) the value was 4.733%.
For `COCCC(=O)N1CCCC([C@@H]2C[C@H](C(F)F)n3ncnc3N2)C1` (stereo not given in full) the value was 3.93%; for `COc1cccc2cc(CNCc3ccc(N4CCCC4)nc3)oc12`, -14.56%; for `Cc1nn(C)c(C)c1CC(=O)N1CCCC(CNS(C)(=O)=O)C1` (stereo not given), -13.44%.
For the compound `Cn1ccc(CNC(=O)Nc2ccc(S(=O)(=O)C(F)F)cc2)c1`, the “Percent Effect” value was 50.21%.
On to `CCN(CC1CCCO1)C(=O)Nc1cc(OC)c(OC)cc1C` (stereo not given), for which the “Percent Effect” value is given as 69.91%.
As to `CCC1CCCCCN1C(=O)c1cc(C#N)c(SC)[nH]c1=O` (stereo not given), the “Percent Effect” value amounted to -5.356%.
For `CC(C)NC(=O)N1CCCn2cnc(CO)c2C1.O=C(O)C(F)(F)F`, the “Percent Effect” value is listed as 25.62%.
On to `O=C(NCCc1c[nH]c2ccc(F)cc12)C1(n2cnnn2)CCCCC1`, for which the “Percent Effect” value came out at 65.5%.
For `Cc1cnn(C2CN(Cc3nc(-c4cccnc4)no3)C2)c1`, the “Percent Effect” value came out at 3.209%.
In the case of `Cc1ccc(C)n1-c1ccc(C(=O)NCCNc2ncccn2)cc1` it was 76.43%; in that of `CCn1ncc(CN(C)C(=O)c2cc(C(F)(F)F)n(C)n2)c1C`, 9.297%.
In the case of `COc1ncc(-c2c(C#N)c(N)nc3c2CCc2[nH]ccc2-3)cn1` it was 19.25%; in that of `CCN(C(=O)Cc1ccc(NC(=O)NC2CC2)cc1)c1ccccc1`, -6.305%; in that of `COc1ncccc1CNCc1c(C)nn(C)c1N(C)C`, -66.33%.
For `O=C1CC(N2CCN(c3ccc(O)cc3)CC2)C(=O)N1Cc1cccs1` (stereo not given) the value was 104.3%; for `CC(C)N(Cc1ccc(Cl)c(Cl)c1)C(=O)CCn1cncn1`, 29.65%.
As for `CC(=O)Nc1nc(C(=O)N2CCC(Nc3cccnn3)CC2)cs1`, the “Percent Effect” value is on record as -42.9%.
Turning to `O=S(=O)(c1ccc(F)c(F)c1)N1CCCC(c2nccs2)C1` (stereo not given), the “Percent Effect” value is reported as -0.9721%.
Turning to `Cc1cnc2n(c1=O)C(CC(=O)NCc1ccco1)CS2` (stereo not given), the “Percent Effect” value is recorded as 22.84%.
As for `Cc1nc(-c2ccncc2)ncc1C(C)NC(=O)Cn1ccccc1=O` (stereo not given), the “Percent Effect” value worked out at -23.83%.
For `CC(C)C(=O)N1CCC(c2c(C(N)=O)sc3ccccc23)C1` (stereo not given) the value was -20.56%; for `CC(Cn1cccn1)NCc1csc(-c2ccccc2)n1` (stereo not given), 63.3%.
As for `Cc1ccc(NC(=O)c2coc(C)n2)c(C)c1`, the “Percent Effect” value is 2.34%.
With `NC(=O)NC(=O)CNC1(c2ccc(Cl)cc2)CCCC1`, the “Percent Effect” value is on record as 4.44%.
For `CC(C)CNc1nc(C(=O)/N=c2\[nH]nc(C(C)(C)C)s2)cs1`, the “Percent Effect” value stood at 4.379%.
In the case of `CCOc1ccccc1C(=O)N1CC(=O)N(C2CCC2)CC(O)C1` (stereo not given) it was 12.12%; in that of `COCc1ncn(Cc2nc(-c3ccc(OC)cc3F)oc2C)n1`, -34.66%; in that of `CSCC[C@H](NC(=O)Cn1ccc2c(Br)cccc21)C(=O)O`, 5.043%.
Turning to `N#Cc1cn[nH]c1NCc1cc(Cl)cc(Cl)c1O`, the “Percent Effect” value came to 4.06%.
Consider `CN(Cc1ccncc1)c1cncc(Br)c1`, for which the “Percent Effect” value was determined as -1.215%.
For `CC(C)Nc1cc(-c2c[nH]nc2C2CCN(C(=O)C3CC3)C2)ccn1` (stereo not given), the “Percent Effect” value amounted to 31.29%.
For the compound `COCC1CN(C(=O)Nc2cc(Cl)cc(Cl)c2)CCO1` (stereo not given), the “Percent Effect” value stood at 13.66%.
Turning to `CC1(C)OC(=O)N(CCOc2ccc(F)cc2)C1=O`, the “Percent Effect” value amounted to 15.77%.
`O=C(NCC1CCOC1)c1csc(-c2ccc(Cl)cc2)n1` (stereo not given): the “Percent Effect” value amounted to 25.26%.
Consider `CN1CCCC1CCNC(=O)c1ccccc1-n1cnc(CN)c1` (stereo not given), for which the “Percent Effect” value stood at -39.2%.
For `COc1ccc(CNC(C)c2cnn(C)c2)cc1OC1CCCC1` (stereo not given) the value was 9.224%.
`O=C(O)C(F)(F)F.O=C(O)C(F)(F)F.OCCN1CC2(CCN(CC3CC3)CC2)c2ccccc21`: the “Percent Effect” value came out at 53.69%.
For `CCc1nc(CN(C)C(=O)c2cc(CN(CC)CC)c(CC)o2)no1` the value was 11.36%; for `Cc1nn(C)cc1-c1cc(C(F)(F)F)nc(NC2CCN(C)CC2)n1`, 11.83%; for `CN1CC(=O)c2sc(NCCc3ccccc3)nc2C1`, -47.63%.
As to `CCn1cc(S(=O)(=O)NC(=O)CCc2c[nH]c3ccccc23)cn1`, the “Percent Effect” value is recorded as 53.27%.
Regarding `CN1CCC(N(C)C(=O)c2cnc3c(cnn3C3CCCC3)c2)CC1`, the “Percent Effect” value is 15.63%.
As to `Cc1nn(C(C)C)c2cnn(CC(=O)N3CCSCC3)c12`, the “Percent Effect” value was -7.998%.
In the case of `Cn1nc(CN2CCCCC(N)C2)c2c(Cl)cccc21` (stereo not given) it was -4.365%.
`CN1CCCC1c1cncc(C(=O)NCCN2CCCCC2)n1` (stereo not given): the “Percent Effect” value came to 5.104%.
For `Cc1noc(C)c1NC(=O)CCn1cc(Br)ccc1=O` the value was 22.38%; for `COc1cc(C2(C(=O)N3CCCC(n4cncn4)C3)CC2)ccc1C` (stereo not given), 9.425%.
`COC(=O)COn1c(SC(C)C)nc2ccccc2c1=O`: the “Percent Effect” value was 75.74%.
For `Cc1cc(N2CCCC(c3[nH]ncc3Cc3ccccc3)C2)nc(N)n1` (stereo not given), the “Percent Effect” value is given as 13.81%.
In the case of `COC(=O)CNC(=O)C(C)Oc1ccccc1C(F)(F)F` (stereo not given) it was -2.134%; in that of `CC(C)CN1C[C@H]2CCN(C(=O)NC3CCCC3)CC[C@H]2S1(=O)=O`, 15.88%.
In the case of `CC1Cc2ccccc2N1Cc1occc1C(=O)OCC(N)=O` (stereo not given) it was 46.11%; in that of `CCCn1ncc(-c2ccnc(NC3CCCc4ccccc43)n2)c1C` (stereo not given), 50.48%; in that of `Cn1ccnc1SCC(=O)NCc1ccc2c(c1)CCC(=O)N2`, -11.99%.
